Holding throughout (assay): qHTS profiling for inhibitors of Plasmodium falciparum proliferation (AID 504749); further: nearly all actives have a fitted effect of over 60% in size
Conditions in all cases: P. falciparum in erythrocytes, SYBR Green DNA, 72 h; series mostly up to 28.7 µM

For one assay, the system named is AA1029. An outline of the steps: (§1)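 SYBR Green fluorescence (ex 485 nm, em 535 nm) reports parasite DNA after 72 h compound exposure of infected red cells at 0.3% parasitemia, 2.5% hematocrit; signal normalized to 0.29 uM artemisinin and vehicle wells.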
The next assay deals with AS120. In short, it runs like this:
as §1

In a further assay the test system is ATS189. An outline of the steps:
as §1

A further assay concerns ATS95. An outline of the steps: as §1
The test system of the next assay is C2A. An outline of the steps: as §1
Another assay relates to CP185. An outline of the steps:
as §1

Another assay deals with CP191. In short, it runs like this: as §1
In the next assay the test system is CP192. An outline of the steps:
as §1

In another assay the test system is CP194. An outline of the steps:
as §1

In a further assay the test system is CP201. An outline of the steps: as §1

Results on 25 molecules are retold here after PubChem BioAssay (NCATS).

SMILES strings stand for the structures. Results filed as inconclusive are left out. Active and inactive are the calls of the source. The call rests on the fitted dose curve; in most records, active means well fitted inhibition curve with a large enough effect; inconclusive means small, poorly fitted or top-dose-only effect; inactive means flat fitted curve, though single readings scatter.
Potency means the concentration at half of the fitted maximal effect.

`CCCN1CCCC2Cc3[nH]ncc3CC21` (stereo not drawn): the Potency entry with AA1029, in the assay on AS120, with ATS189, in the assay on ATS95, in the assay on C2A and in the assay on CP185 was “inactive” each time. Further, the Potency result with CP191 was “inactive”.

As for `CCN(CC)C(=O)/C(Cl)=C(\C)OP(=O)(OC)OC`, the Potency result with AA1029, in the assay with AS120, in the assay with ATS189, in the assay on ATS95, in the assay on C2A and with CP185 was “inactive” throughout. For the same molecule, the Potency result in the assay with CP191 was “inactive”.

Regarding `c1ccc2cc(CC3=NCCN3)ccc2c1`, the Potency entry in the assay on AA1029, in the assay on AS120, in the assay with ATS189, with ATS95, in the assay with C2A and in the assay with CP185 was “inactive” in each case. The Potency result in the assay with CP191, in the assay with CP192, with CP194 and in the assay with CP201 was “inactive” throughout.

With `O=S(=O)(O)c1cc(O)ccc1O`, the Potency entry in the assay with AA1029, with AS120, in the assay with ATS189, with ATS95, in the assay on C2A and in the assay with CP185 was “inactive” throughout. Besides, the Potency entry in the assay with CP191, with CP192, in the assay on CP194 and with CP201 was “inactive” throughout.

As for `C[C@H]1CC[C@@H]2[C@@H](C)[C@H]3[C@H](C[C@H]4[C@@H]5CC=C6CC(O[C@@H]7O[C@H](CO)[C@H](O)[C@H](O[C@@H]8O[C@H](CO)[C@@H](O)[C@H](O)[C@H]8O)[C@H]7O[C@H]7O[C@@H](C)[C@H](O)[C@@H](O)[C@H]7O)CC[C@]6(C)[C@H]5CC[C@]34C)N2C1` (stereo partly drawn), the Potency result in the assay on AA1029, with AS120, in the assay on ATS189, with ATS95, in the assay with C2A and in the assay with CP185 was “inactive” each time. In addition, the Potency entry in the assay with CP191, in the assay on CP192, with CP194 and in the assay with CP201 was “inactive” throughout.

`CCC(=O)O[C@@](Cc1ccccc1)(c1ccccc1)[C@@H](C)CN(C)C`: the Potency entry in the assay with AA1029, in the assay on AS120, in the assay with ATS189, in the assay on ATS95, in the assay with C2A and in the assay with CP185 was “inactive” each time. Also, the Potency entry in the assay on CP191, in the assay with CP192, in the assay with CP194 and in the assay with CP201 was “inactive” each time.

Turning to `C[C@]12CCC(=O)C[C@@H]1CC[C@@H]1[C@@H]2CC[C@]2(C)[C@@H](O)CC[C@@H]12`, the Potency entry in the assay with AA1029, with AS120, in the assay with ATS189, with ATS95, in the assay on C2A and in the assay on CP185 was “inactive” in each case. Also, the Potency entry in the assay with CP191, in the assay on CP192, with CP194 and in the assay on CP201 was “inactive” each time.

On to `Oc1cccc[c]1[Hg][Cl]`, for which the Potency is 11.2 µM (active) in the assay on AA1029; 7.94 µM (active) in the assay on AS120; 12.6 µM (active) with ATS189; 10 µM (active) in the assay on ATS95; 12.6 µM (active) with C2A; 7.94 µM (active) in the assay with CP185. The Potency in the assay on CP191 was 10 µM (active); in the assay with CP192, 15.1 µM (active).

Take `C[N+]1(C)C2CCC1CC(OC(=O)c1c[nH]c3ccccc13)C2` (stereo not drawn): the Potency entry with AA1029, in the assay with AS120, with ATS189, in the assay with ATS95, in the assay with C2A and in the assay with CP185 was “inactive” in each case. The Potency result in the assay on CP191, in the assay on CP192, in the assay on CP194 and in the assay on CP201 was “inactive” throughout.

For the molecule `C=CCC1(C(C)CCC)C(=O)N=C(S)NC1=O` (stereo not drawn), the Potency entry in the assay with AA1029, with AS120, in the assay with ATS189, in the assay with ATS95, with C2A and in the assay on CP185 was “inactive” throughout. Also, the Potency result with CP191 was “inactive”.

As to `CNC(=O)OCC[N+](C)(C)C`, the Potency result in the assay on AA1029, in the assay with AS120, with ATS189, with ATS95, with C2A and in the assay with CP185 was “inactive” each time. Besides, the Potency entry with CP191, with CP192, in the assay with CP194 and in the assay with CP201 was “inactive” each time.

`C/C(=C\c1csc(C)n1)[C@@H]1C[C@@H]2O[C@]2(C)CCC[C@H](C)[C@H](O)[C@@H](C)C(=O)C(C)(C)[C@@H](O)CC(=O)O1`: the Potency in the assay on AA1029 is 0.0045 µM (active); in the assay with AS120, 0.0025 µM (active); with ATS189, 0.0071 µM (active); in the assay with ATS95, 0.0035 µM (active); in the assay with C2A, 0.0045 µM (active); with CP185 it was 0.002 µM (active). Also, the Potency with CP191 was 0.0028 µM (active); in the assay on CP192, 0.003 µM (active); in the assay on CP194, 3.8 nM (active).

Take `N#CN`: the Potency entry with AA1029, in the assay on AS120, in the assay with ATS189, with ATS95, in the assay on C2A and in the assay with CP185 was “inactive” throughout. In addition, the Potency result in the assay on CP191, with CP192, with CP194 and with CP201 was “inactive” each time.

With `NCC(O)c1cccc(O)c1` (stereo not drawn), the Potency entry in the assay on AA1029, in the assay on AS120, in the assay with ATS189, in the assay on ATS95, in the assay on C2A and in the assay with CP185 was “inactive” in each case. The Potency entry in the assay on CP191, with CP192, in the assay with CP194 and with CP201 was “inactive” throughout.

Take `Clc1ccc(C2(Cn3cncn3)OCCO2)c(Cl)c1`: the Potency entry with AA1029, in the assay on AS120, in the assay with ATS189, in the assay on ATS95, in the assay with C2A and in the assay with CP185 was “inactive” throughout. In addition, the Potency entry in the assay with CP191, with CP192, in the assay with CP194 and in the assay with CP201 was “inactive” throughout.

As to `ClC1C(Cl)C(Cl)C(Cl)C(Cl)C1Cl` (stereo not drawn), the Potency entry in the assay with AA1029, with AS120, with ATS189, in the assay on ATS95, in the assay on C2A and in the assay with CP185 was “inactive” in each case. Besides, the Potency entry in the assay on CP191, in the assay with CP192, in the assay with CP194 and with CP201 was “inactive” throughout.

Regarding `CCNC(C)Cc1cccc(C(F)(F)F)c1` (stereo not drawn), the Potency result in the assay with AA1029, in the assay on AS120, in the assay on ATS189, in the assay with ATS95, in the assay with C2A and with CP185 was “inactive” in each case. The Potency result in the assay with CP191, in the assay with CP192, in the assay on CP194 and with CP201 was “inactive” each time.

Regarding `CC(N)Cc1ccc(O)cc1` (stereo not drawn), the Potency entry in the assay with AA1029, with AS120, with ATS189, in the assay with ATS95, with C2A and in the assay with CP185 was “inactive” in each case. In addition, the Potency result in the assay with CP191, with CP192, with CP194 and in the assay on CP201 was “inactive” each time.

On to `CCCC(C)C1(CC)C(=O)NC(=O)NC1=O` (stereo not drawn), for which the Potency entry with AA1029, in the assay with AS120, in the assay with ATS189, with ATS95, with C2A and in the assay on CP185 was “inactive” each time. The Potency result in the assay with CP191, with CP192, in the assay on CP194 and with CP201 was “inactive” in each case.

On to `COc1ccc2c3c1O[C@H]1C(=O)CC[C@H]4[C@@H](C2)N(C)CC[C@]314`, for which the Potency result in the assay on AA1029, with AS120, in the assay with ATS189, with ATS95, in the assay on C2A and in the assay on CP185 was “inactive” throughout. Also, the Potency result with CP191, with CP192, in the assay on CP194 and in the assay with CP201 was “inactive” in each case.

On to `O=C1CCCCC1CN1CCCCC1` (stereo not drawn), for which the Potency entry with AA1029, in the assay on AS120, in the assay with ATS189, in the assay with ATS95, in the assay on C2A and with CP185 was “inactive” throughout. Besides, the Potency entry with CP191, with CP192, in the assay with CP194 and in the assay on CP201 was “inactive” throughout.

As for `C#CC(C)(O)CC` (stereo not drawn), the Potency result in the assay on AA1029, in the assay with AS120, in the assay with ATS189, with ATS95, with C2A and in the assay on CP185 was “inactive” in each case. Also, the Potency result with CP191, in the assay with CP192, in the assay on CP194 and in the assay on CP201 was “inactive” each time.

As for `c1ccc2sc(SNC3CCCCC3)nc2c1`, the Potency result in the assay with AA1029, with AS120, with ATS189, in the assay with ATS95, in the assay with C2A and in the assay with CP185 was “inactive” each time. Also, the Potency entry with CP191, with CP192, in the assay with CP194 and in the assay with CP201 was “inactive” in each case.

Consider `O=C1CN(O)C(c2ccccc2)=c2cc(Cl)ccc2=N1`, for which the Potency entry in the assay on AA1029, with AS120, in the assay on ATS189, in the assay with ATS95, with C2A and with CP185 was “inactive” each time. The Potency entry in the assay with CP191, in the assay with CP192, in the assay with CP194 and in the assay with CP201 was “inactive” in each case.

For `FC(F)OC(F)(F)C(F)Cl` (stereo not drawn), the Potency entry in the assay on AA1029, with AS120, in the assay with ATS189, with ATS95, with C2A and in the assay with CP185 was “inactive” each time. The Potency result with CP191, with CP192, with CP194 and with CP201 was “inactive” each time.
